Data from PubChem BioAssay AID1159580 (chemical genetic matrix, 2015).
Among all 5,500 compounds or so, about 2,000 (36%) were called active. Inconclusive results (about 18%) are left out. The list shows a part of the results. A number with no mark means an inactive call. Cut-off read from the data, not from the text of the source: active = normalized growth mostly below about 0.91 (no sharp cut-off); inconclusive = no clear call, values can overlap the other calls; inactive = mostly above about 0.92.

Assay: chemical genetic growth profiling, strain panel (AID 1159580);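 note: tested at 20 µM; growth read once vehicle control cultures reached saturation at 30 °C; 1 = growth at the plate median or of vehicle wells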
Conditions: S. cerevisiae deletion strains, growth OD

SMILES: CCCCCCNC(=O)n1cc(F)c(=O)[nH]c1=O
- normalized growth (locus YAL021C, strain ccr4, stronger effect = lower value): 0.934
- normalized growth (locus YAL026C, strain drs2, stronger effect = lower value): 0.849 (active)
- normalized growth (locus YAL030W, strain snc1, stronger effect = lower value): 0.96
- normalized growth (locus YBL061C, strain skt5, stronger effect = lower value): 0.972
- normalized growth (locus YBR009C, strain hhf1, stronger effect = lower value): 0.861 (active)
- normalized growth (locus YBR023C, strain chs3, stronger effect = lower value): 0.937
- normalized growth (locus YBR171W, strain sec66, stronger effect = lower value): 0.996
- normalized growth (locus YBR231C, strain swc5, stronger effect = lower value): 0.988
- normalized growth (locus YBR279W, strain paf1, stronger effect = lower value): 0.834 (active)
- normalized growth (locus YCL011C, strain gbp2, stronger effect = lower value): 0.91
- normalized growth (locus YCL016C, strain dcc1, stronger effect = lower value): 0.86 (active)
- normalized growth (locus YCL069W, strain vba3, stronger effect = lower value): 0.842 (active)
- normalized growth (locus YCR088W, strain abp1, stronger effect = lower value): 0.934
- normalized growth (locus YDL005C, strain med2, stronger effect = lower value): 0.941
- normalized growth (locus YDL040C, strain nat1, stronger effect = lower value): 0.991
- normalized growth (locus YDR001C, strain nth1, stronger effect = lower value): 0.995
- normalized growth (locus YDR069C, strain doa4, stronger effect = lower value): 0.803 (active)
- normalized growth (locus YDR137W, strain rgp1, stronger effect = lower value): 0.553 (active)
- normalized growth (locus YDR159W, strain sac3, stronger effect = lower value): 1.22 [resistant] (active)
- normalized growth (locus YDR195W, strain ref2): 0.678 (active)
- normalized growth (locus YDR297W, strain sur2, stronger effect = lower value): 0.978
- normalized growth (locus YDR334W, strain swr1, stronger effect = lower value): 0.93
- normalized growth (locus YDR335W, strain msn5, stronger effect = lower value): 0.782 (active)
- normalized growth (locus YDR392W, strain spt3, stronger effect = lower value): 0.776
- normalized growth (locus YEL003W, strain gim4, stronger effect = lower value): 0.895 (active)
- normalized growth (locus YEL037C, strain rad23, stronger effect = lower value): 0.894 (active)
- normalized growth (locus YEL061C, strain CIN8 (second series), stronger effect = lower value): 0.95
- normalized growth (locus YER015W, strain faa2, stronger effect = lower value): 0.889 (active)
- normalized growth (locus YER016W, strain bim1, stronger effect = lower value): 0.899 (active)
- normalized growth (locus YER111C, strain swi4, stronger effect = lower value): 0.923
- normalized growth (locus YER155C, strain BEM2 (second series), stronger effect = lower value): 0.767 (active)
- normalized growth (locus YFR010W, strain ubp6, stronger effect = lower value): 0.757 (active)
- normalized growth (locus YGL167C, strain pmr1, stronger effect = lower value): 0.918
- normalized growth (locus YGL173C, strain kem1, stronger effect = lower value): 0.897 (active)
- normalized growth (locus YGL227W, strain vid30, stronger effect = lower value): 0.99
- normalized growth (locus YGL240W, strain doc1, stronger effect = lower value): 0.971
- normalized growth (locus YGL253W, strain hxk2, stronger effect = lower value): 0.613 (active)
- normalized growth (locus YHR013C, strain ard1, stronger effect = lower value): 0.933
- normalized growth (locus YHR027C, strain rpn1, stronger effect = lower value): 0.911 (active)
- normalized growth (locus YHR030C, strain SLT2, stronger effect = lower value): 0.532 (active)
- normalized growth (locus YHR079C, strain IRE1, stronger effect = lower value): 0.45 (active)
- normalized growth (locus YHR142W, strain chs7, stronger effect = lower value): 0.741 (active)
- normalized growth (locus YJL092W, strain hpr5, stronger effect = lower value): 0.912 (active)
- normalized growth (locus YJL095W, strain BCK1 (second series), stronger effect = lower value): 0.945
- normalized growth (locus YJL095W, strain BCK1, stronger effect = lower value): 0.541 (active)
- normalized growth (locus YJL115W, strain asf1, stronger effect = lower value): 0.941
- normalized growth (locus YJL129C, strain trk1, stronger effect = lower value): 0.76 (active)
- normalized growth (locus YJL154C, strain vps35, stronger effect = lower value): 0.943
- normalized growth (locus YJL164C, strain tpk1, stronger effect = lower value): 0.865 (active)
- normalized growth (locus YJL166W, strain qcr8, stronger effect = lower value): 0.902 (active)
- normalized growth (locus YJR066W, strain TOR1, stronger effect = lower value): 0.407 (active)
- normalized growth (locus YKL160W, strain elf1, stronger effect = lower value): 0.907
- normalized growth (locus YKR026C, strain gcn3, stronger effect = lower value): 0.993
- normalized growth (locus YKR091W, strain srl3, stronger effect = lower value): 0.975
- normalized growth (locus YLL001W, strain dnm1, stronger effect = lower value): 0.773 (active)
- normalized growth (locus YLL026W, stronger effect = lower value): 0.974
- normalized growth (locus YLL041C, strain sdh2, stronger effect = lower value): 0.979
- normalized growth (locus YLR027C, strain aat2, stronger effect = lower value): 0.956
- normalized growth (locus YLR113W, strain HOG1, stronger effect = lower value): 0.607 (active)
- normalized growth (locus YLR221C, strain rsa3, stronger effect = lower value): 0.697 (active)
- normalized growth (locus YLR258W, strain gsy2, stronger effect = lower value): 0.884 (active)
- normalized growth (locus YLR262C, strain YPT6 (second series), stronger effect = lower value): 0.528 (active)
- normalized growth (locus YLR320W, strain mms22, stronger effect = lower value): 0.733 (active)
- normalized growth (locus YLR342W, strain FKS1, stronger effect = lower value): 0.938
- normalized growth (locus YLR357W, strain rsc2, stronger effect = lower value): 0.803 (active)
- normalized growth (locus YLR370C, strain arc18, stronger effect = lower value): 0.923
- normalized growth (locus YLR384C, strain iki3, stronger effect = lower value): 0.963
- normalized growth (locus YML120C, strain ndi1, stronger effect = lower value): 0.92
- normalized growth (locus YMR058W, strain fet3, stronger effect = lower value): 0.926
- normalized growth (locus YMR125W, strain sto1, stronger effect = lower value): 0.958
- normalized growth (locus YMR129W, stronger effect = lower value): 0.987
- normalized growth (locus YMR205C, strain PFK2, stronger effect = lower value): 0.898
- normalized growth (locus YMR231W, strain pep5, stronger effect = lower value): 0.942
- normalized growth (locus YNL071W, strain lat1, stronger effect = lower value): 0.891 (active)
- normalized growth (locus YNL183C, strain NPR1, stronger effect = lower value): 0.48 (active)
- normalized growth (locus YNL209W, strain ssb2, stronger effect = lower value): 0.959
- normalized growth (locus YNL248C, strain rpa49, stronger effect = lower value): 0.589 (active)
- normalized growth (locus YNL322C, strain KRE1 (second series), stronger effect = lower value): 0.936
- normalized growth (locus YNR049C, strain mso1, stronger effect = lower value): 0.931
- normalized growth (locus YOR001W, strain rrp6, stronger effect = lower value): 0.257 (active)
- normalized growth (locus YOR070C, strain gyp1, stronger effect = lower value): 0.958
- normalized growth (locus YOR080W, strain dia2, stronger effect = lower value): 0.968
- normalized growth (locus YOR083W, strain WHI5, stronger effect = lower value): 0.84 (active)
- normalized growth (locus YOR106W, strain vam3, stronger effect = lower value): 0.668 (active)
- normalized growth (locus YOR231W, strain MKK1, stronger effect = lower value): 0.41 (active)
- normalized growth (locus YOR265W, strain rbl2, stronger effect = lower value): 0.968
- normalized growth (locus YOR270C, strain vph1, stronger effect = lower value): 0.518 (active)
- normalized growth (locus YOR290C, strain snf2, stronger effect = lower value): 0.723 (active)
- normalized growth (locus YPL051W, strain arl3, stronger effect = lower value): 0.843 (active)
- normalized growth (locus YPL078C, strain atp4, stronger effect = lower value): 0.77 (active)
- normalized growth (locus YPL106C, strain sse1, stronger effect = lower value): 0.722 (active)
- normalized growth (locus YPL240C, strain hsp82, stronger effect = lower value): 0.978
- normalized growth (locus YPL256C, strain CLN2, stronger effect = lower value): 0.564 (active)
